Shiga toxin inh: Shiga toxin inhibition; 9.2% of 290,000 active; inhibition, % at 38.7 µM; AID 2315; Vero cells, Shiga toxin protein synthesis inhibition reporter; in the data active means inhibition mostly above about 28%, no sharp cut-off; inactive means mostly below about 43%; further: 0% is about no effect
NS1 function inh: influenza NS1 inhibition. Potency, µM (highest dose often 46.1 µM), for the others: at the top dose activity, positive = more growth. 0.4% of 270,000 active. AID 2326; calls by dose curve; further: potency means the concentration at half of the fitted maximal effect; actives are rising curves; nearly all actives have a fitted effect of over 50% in size
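Growth recovery, yeast-based: influenza A NS1 expressed in S. cerevisiae causes slow growth, and suppressors are detected by OD600. The parent strain without NS1 is used as positive control.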
CHX counter: affects cycloheximide protein synthesis inhibition readout, counter-screen. cell reporter, cycloheximide protein synthesis inhibition counterscreen. max response, %. 12% of 300,000 active; in the data active means max response mostly above about 13%, no sharp cut-off; inactive means mostly below about 14%; further: read at 38.3 µM for the half of the compounds with a filed dose; 0% is about no effect
Pf growth 96h: P. falciparum growth inhibition at 96 hours. P. falciparum luciferase reporter growth, 96 h. Potency, µM (titrated, usually from 28.7 µM), for inactives: at the highest dose activity change, negative = inhibition, actives largely listed as inhibitors. 6.9% of 320,000 active. AID 504834; further: potency means the concentration at half of the fitted maximal effect; on the % scale 0 is the no-effect control and ±100 the full control effect
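P. falciparum expressing integrated firefly luciferase grown in erythrocytes (2% hematocrit, 0.05% parasitemia final) with compounds for 96 hours at 37 C, 5% CO2. Growth inhibition read as loss of luminescence after adding luciferase detection reagent.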
SARS PLpro yeast: blocks SARS-CoV papain-like protease in a yeast assay. S. cerevisiae expressing SARS-CoV PLpro, growth rescue. Potency, µM (doses to about 32.9 µM), inactives show at the highest dose activity, positive = growth rescue, hits mostly activators. 0.19% of 330,000 active. AID 485353; calls by dose curve; further: potency means the concentration at half of the fitted maximal effect; 0% is about no effect; nearly all actives have a fitted effect of over 55% in size
Pf growth 48h: inhibits P. falciparum growth in the first generation, 48 h; Potency, µM (top dose mostly 28.7 µM), for inactives: at the highest dose activity change, negative = inhibition, most hits filed as inhibitors; 5.9% of 310,000 active; P. falciparum luciferase growth in erythrocytes, 48 h; further: potency means the concentration at half of the fitted maximal effect; on the % scale 0 is the no-effect control and ±100 the full control effect
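Luciferase-expressing parasites in RBCs, 2% Hct / 0.1% parasitemia final; RPMI 1640 + 0.5% Albumax; 37 C, 5% CO2, one generation; luminescence read-out, lower signal = inhibition.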
* hit, by the source's call; i = inactive; ? = inconclusive; / = no result given; [ ] = another dose, or the depositor's remark. Only some compounds are listed: those with a hit (about 21% of all), similar ones and a draw of the others. Unless noted, the call rests on the fitted dose curve; in most records, active means well fitted inhibition curve with a large enough effect; inconclusive means small, poorly fitted or top-dose-only effect, or another doubt; inactive means no such curve, though single readings can be large or run the other way.

SMILES	Shiga toxin inh	NS1 function inh	CHX counter	Pf growth 96h	SARS PLpro yeast	Pf growth 48h
CO[C@H]1CC[C@@]2(C)[C@@H](CC[C@@H]3[C@@H]2CC[C@@]2(C)[C@H]3C[C@H](C(=O)O)O[C@]23CCCO3)C1	/	/	/	/	-20%	/
Cc1nc(-c2ccc(Cl)cc2)sc1C(=O)NNC(=O)C(C)C	-10	-4%	8	38%	-2%	21%
Cc1cccc2cc(COC(=O)c3ccccn3)c(=O)[nH]c12	26	-8%	-1	/	9%	6%
COc1ccc(-c2cc(-c3ccc(OC)cc3)nc(-c3ccc4c(c3)NC(=O)CO4)c2)cc1	15	16%	2	/	-2%	?
Cc1ccc(C(C)NC(=S)NC2CCCCC2)c(C)c1 (stereo not drawn)	-8	-104%	-3	5.2µM*	-5%	10µM*
N=c1c2cn[nH]c2nc(SCC(=O)c2ccc(Br)cc2)n1-c1ccc(Br)cc1	2	9%	-2	7.4µM*	1%	148%
COc1ccc(-c2noc(N3CCC(C(=O)NCCCN4CCCCC4)CC3)n2)cc1	20*	0%	3	2%	-3%	?
O=C1/C(=C/c2ccccc2)Oc2cc(OC(=O)N3CCOCC3)ccc21	11	1%	19*	?	-12%	5%
COc1ccccc1NC(=O)CSc1nc(O)cc(=O)[nH]1	-8	?	-2	/	4%	-7%
Cc1nc(-c2ccc(C(F)(F)F)cc2)sc1C(=O)NN	37	3%	15*	-57%	1%	?
COc1ccccc1CNC(=O)C1CCN(S(=O)(=O)c2ccc3c(c2)OCCCO3)CC1	1	1%	-1	?	-3%	-8%
CCN(CC)S(=O)(=O)c1ccc(C(=O)Oc2cc(C)[nH]c(=O)c2[N+](=O)[O-])cc1	-13	/	-4	12%	0%	5%
O=C(/C=C/c1c(Cl)cccc1Cl)N1CCOCC1	/	-3%	15	2%	-1%	12%
Cc1nn(C)c(C)c1S(=O)(=O)N1CCC(C(=O)NC2CCCCCC2)CC1	-9	3%	0	5.2µM*	2%	12%
Cc1ccc2oc(=O)n(CC(=O)OC(C)C)c2c1	-7	16%	-2	10µM*	6%	0%
CC(C)CCNC(=O)Cn1c(=O)oc2cc(S(=O)(=O)N3CCc4ccccc43)ccc21	-6	-61%	-2	12µM*	2%	/
CC(=O)c1cccc(NC(=O)c2ccc3c(Cl)c4c(nc3c2)CCCC4)c1	23	-1%	6	-15%	14%	14%
Cc1ccc(S(=O)(=O)C(C#N)c2nc3ccccc3nc2N2CC(C)OC(C)C2)cc1C (stereo not drawn)	-11	13%	-9	?	2%	13µM*
COc1ccc(C2C(C(=O)Nc3ccc4c(c3)OCCO4)c3ccccc3C(=O)N2C)cc1 (stereo not drawn)	2	-4%	8	?	-2%	5.2µM*
COc1ccccc1NC(=O)C1=C(C)Nc2nc(-c3ccc(N(C)C)cc3)nn2C1c1ccncc1 (stereo not drawn)	24	-2%	-3	9.3µM*	4%	15µM*
CC(=O)c1cccc(OCc2cc(C(=O)N(C)CCc3cnn(C)c3)no2)c1	-8	4%	13	?	-2%	4%
O=C(/C=C/c1nc2ccccc2s1)N1CCCCCC1	53*	/	35*	45%	-1%	356%
COc1ccc(C(=O)Nc2ccc3nc(C)sc3c2)cc1OC	84	/	31*	0%	11%	129%
Cc1ccc(N(Cc2ccccc2)C(=O)c2cc(S(=O)(=O)N3CCOCC3)ccc2C)cc1	/	/	/	?	4%	10µM*
COC(=O)c1cc(S(=O)(=O)NCC2CCN(Cc3ccc(C)cc3)CC2)cn1C	-8	4%	13	?	0%	0%
SMILES	Shiga toxin inh	NS1 function inh	CHX counter	Pf growth 96h	SARS PLpro yeast	Pf growth 48h
O=C(CCCO)NNc1c2ccccc2nc2ccccc12	-2	-3%	-3	1.3µM*	-1%	1.5µM*
COC(=O)c1ccc(NC(=O)c2ccc3nc(C)sc3c2)cc1	/	8%	77*	-27%	-1%	31%
CCOC(=O)/C=C/C(=O)Nc1ccccc1-c1ccccc1NC(=O)/C=C/C(=O)OCC	13	2%	33*	?	-4%	4.7µM*
Cc1ccc2nsnc2c1NC(=O)COc1ccccc1F	-2	-1%	-2	?	1%	-3%
Cc1ccc(C)c(N2CC(C(=O)OCC(=O)Nc3cc(C)on3)CC2=O)c1 (stereo not drawn)	-5	1%	-2	?	3%	1%
CCN(CC)C(=O)Oc1ccccc1NC(C)=O	-2	11%	-3	9.3µM*	-1%	8%
Cc1cccc2cc(CN(Cc3nnnn3C3CCCCC3)C3CCCC3)c3nnnn3c12	13	12%	-3	/	-56%	12µM*
CCOC(=O)c1noc(C)c1C(=O)Nc1nc(C)cc(C)n1	-2	/	-3	36%	-1%	-4%
Cc1ccc(C(=O)NC2CCN(S(=O)(=O)c3ccccc3)CC2)cc1	9	-6%	-1	?	0%	-8%
O=C(c1cc2ccccc2o1)N1CCN(c2ccccc2Cl)CC1	12	-97%	5	7.4µM*	-35%	/
CCC1Oc2ccc(C)cc2N(CC(=O)NCCN2CCOCC2)C1=O (stereo not drawn)	-6	0%	-3	-13%	0%	18%
Cc1ccc(S(=O)(=O)NCCC(=O)NCCc2ccc(S(N)(=O)=O)cc2)cc1C	/	/	/	/	-5%	/
NC(=S)c1c(Cl)cc(C(F)(F)F)cc1Cl	-16	1%	-3	37%	0%	17%
O=C(CCn1c(=O)c2sccc2n(CC(=O)NCc2ccco2)c1=O)NCc1ccccc1	-3	-2%	3	/	-1%	28%
COCCn1c(C2CCCCC2)nc2sc3ccccc3c(=O)c2c1=O	-5	-34%	-4	0%	17%	1.5µM*
O=C(Nc1ccc(OC(F)(F)F)cc1)c1cnccn1	101*	-3%	55*	?	1%	192%
CC(C)[C@H](N)C(=O)N[C@@H](CCC(N)=O)C(=O)NCC(=O)N[C@@H](CCC(=O)O)C(=O)N[C@@H](CCC(=O)O)C(=O)N[C@@H](CO)C(=O)N[C@@H](CC(N)=O)C(=O)N[C@@H](CC(=O)O)C(=O)N[C@@H](CCCCN)C(=O)O	-16	/	0	/	/	/
Nc1nc2c(s1)CCc1c-2cnn1-c1ccccc1	151*	-134%	46*	-13%	-31%	-7%
COc1ccc(Cc2noc(CN(C)CCN3CCc4ccccc4C3)n2)cc1OC	-3	1%	6	7.4µM*	-1%	-70%
O=C1c2ccccc2NC(c2ccccc2Br)N1CCCN1CCOCC1 (stereo not drawn)	16	13%	0	10µM*	4%	?
C=CCn1c(C(CC)CC)nc2ccccc21	17	1%	-1	22%	-1%	-7%

Bioassay records: PubChem, National Center for Advancing Translational Sciences (NCATS)
